From PubChem BioAssay
Records with an inconclusive call do not appear. Activity calls are given as the source filed them.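 Rule for the calls, unless noted: active = efflux inhibition above 0.42, the validation set average plus 4 SD; inconclusive = no clear call, values can overlap the other calls; inactive = the rest.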

How the values were obtained:
[1] = yeast TOR pathway RPL19A-GFP modulators, primary screen, cell-based, S. cerevisiae, multiplex flow cytometry (AID 1862; in the data active = percent of DMSO control GFP below about 86%;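 note: lower values mimic rapamycin by blocking the RPL19A rise seen in DMSO cells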); conditions: S. cerevisiae RPL19A-GFP strain, flow cytometry fluorescence, 3 h; at 10 µM; stronger effect = lower value
[2] = modulators of MEP2-GFP levels in yeast, primary screen, S. cerevisiae, multiplex flow cytometry (AID 1867;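 active = GFP response, as percent of the DMSO control, above the screen-wide mean plus 3 SD, about 139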;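 note: median GFP channel fluorescence of barcode-gated MEP2-GFP cells measured by flow cytometry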); conditions: S. cerevisiae MEP2-GFP strain, 3 h, at 10 µM, stronger effect = higher value, 100% means same as DMSO wells
[3] = modulators of CIT2-GFP expression in yeast, primary screen, S. cerevisiae, GFP fusion, multiplex flow cytometry (AID 1870;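 active = percent response above a set limit, the screen-wide mean plus 3 SD, cut at about 130% in these data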;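 note: barcoded CIT2-GFP strain pooled with four other GFP strains with rapamycin as positive control; median GFP fluorescence per well over plate mean of DMSO wells so 100% = DMSO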); conditions: 3 h, at 10 µM, stronger effect = higher value
[4] = modulators of LAP4-GFP expression in yeast, primary screen, S. cerevisiae, multiplex flow cytometry (AID 1873;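 active = GFP signal, as percent of the solvent control, above the screen mean plus 3 SD, about 149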); conditions: 3 h, at 10 µM, stronger effect = higher value
[5] = modulators of AGP1-GFP expression in yeast TOR pathway, primary screen, cell-based, multiplex flow cytometry, S. cerevisiae (AID 1887;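 active = GFP signal above the screen-wide mean plus 3 SD, that is over about 124.5% of the solvent control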;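 note: AGP1-GFP fusion strain of S. cerevisiae within a five-strain barcoded multiplex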); conditions: 3 h, at 10 µM, stronger effect = higher value
[6] = inhibitors of CD8+ T cell-vesicle binding, pilot screen, LFA-1/ICAM-1 modulator project, MLPCN validation set, flow cytometry (AID 2523;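 active = response below a set limit, under 55% cells CD8-positive and vesicle-bound, and CD8 cells' 90th-percentile brightness under 279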;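 for vesicle binding response: mean PE anti-B7-1 fluorescence of CD8+ cells relative to row control; 100% = QL9-loaded vesicles with DMSO vehicle in the same plate row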); conditions: 2C mouse CD8+ T cells, at 7 µM, stronger effect = lower value; double positive events: measured here: CD8+/vesicle+ event percentage
[7] = target: Integrin beta-1 (Homo sapiens) + Integrin alpha-4 (Homo sapiens) (UniProt P13612+P05556); assay: inhibition of HUTS-21 binding to VLA-4, pilot screen, VLA-4 allosteric modulator project, U937 cells, HUTS-21 mAb, flow cytometry, validation set (AID 2674;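 active = inhibition above 50%, about 3 SD of the validation set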;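 note: antibody binding induced by the VLA-4 ligand LDV present at three times its Kd; 0% = LDV ligand with antibody and no compound and 100% = antibody without LDV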); conditions: HUTS-21 LIBS mAb binding, at 6.7 µM, stronger effect = higher value, binding induced by LDV ligand
[8] = superoxide lowering in aged yeast cells, pilot screen, validation compound set (AID 2706;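 active = superoxide response below 65% of plate, a cut near 3 SD across the whole screen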;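 note: yeast exposed to compound for one week at 30 degrees C before staining; 100% = mean of all compound wells on the same plate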); conditions: S. cerevisiae aging, superoxide DHE fluorescence; at 10 µM; stronger effect = lower value
[9] = target: Beta-adrenergic receptor kinase 1 (Homo sapiens) (UniProt P25098); assay: GRK2 binders displacing RNA aptamer, biochemical, validation, human GRK2, bead flow cytometry (AID 488806;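 active = aptamer binding inhibition above 30%, about 3 SD of noise from non-fluorescent compounds; inactive = inhibition at or below 30%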); conditions: bead-bound GRK2, FAM-aptamer displacement, at 10 µM, stronger effect = higher value
[10] = target: Beta-2 adrenergic receptor (Homo sapiens) (UniProt P07550); assay: beta2AR agonists driving receptor internalization, pilot screen, cell-based, FAP fluorogen, flow cytometry, validation set (AID 504459;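 active = percent response above 42, roughly 3 SD of non-fluorescent test compounds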;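 note: agonist-driven loss of surface beta2AR via internalization measured by FAP dye flow cytometry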); conditions: Am2.2-beta2AR cells, FAP surface receptor flow cytometry; at 10 µM; stronger effect = higher value
[11] = target: AP-2 complex subunit beta (Homo sapiens) (UniProt P63010); assay: inhibitors of arrestin peptide binding to AP2, pilot screen, biochemical, validation set, GST-AP2 beads, flow cytometry (AID 504541;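 active = inhibition above 54%, about 3 SD of non-fluorescent compounds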;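 note: AP2 carries R879A mutation and is captured from E. coli lysate; bead-bound FITC arrestin peptide fluorescence measuring arrestin peptide binding to AP2; 0% = DMSO wells and 100% = excess unlabeled arrestin peptide control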); conditions: FITC arrestin peptide, at 10 µM, stronger effect = higher value, AP2 beta2 appendage fragment, R879A mutant
[12] = yeast V-ATPase proton transport modulators, S. cerevisiae, pHLuorin, HTS validation (AID 504600; in the data active = response above about 15%;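 note: plate controls were DMSO for no effect and reference compound for full effect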); conditions: S. cerevisiae pHLuorin cytosolic pH, at 10 µM, stronger effect = higher value
[13] = system: anti-desmoglein-3 scFv antibody binding to human DSG3; assay: inhibitors of anti-DSG3 scFv binding to DSG3, pilot screen, biochemical, validation compound set, bead-based, flow cytometry (AID 588368;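 active = binding below the plate cutoff, the plate median minus 3 SD, with a reading above zero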;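 note: signal is the median channel fluorescence of bead-bound GFP antibody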); conditions: Protein G beads, DSG3-Fc, scFv-GFP binding, at 10 µM, stronger effect = lower value
[14] = inhibitors of fungal efflux pumps CDR1, CDR2, MDR1, pilot screen, validation compound set, multiplex, phenotypic (AID 588506);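 note: Nile Red retained in cells so higher fluorescence means more efflux inhibition; 0 = negative control wells and 1 = enniatin B 25 µM full block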; conditions: S. cerevisiae pump-expressing triplex, Nile Red efflux flow cytometry; at 10 µM; stronger effect = higher value; the pumps come from Candida albicans
[15] = target: ATP-binding cassette sub-family B member 6 (Homo sapiens) (UniProt Q9NP58); assay: ABCB6 transporter inhibitors, pilot screen, K562-ABCB6 cells, flow cytometry, validation set (AID 588550;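 active = inhibition above the screen-wide mean plus 3 SD, about 51%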;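 note: 0% = DMSO wells and 100% = benzethonium chloride 70 µM positive control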); conditions: K562-ABCB6 porphyrin accumulation, 1 h, at 10 µM, stronger effect = higher value
[16] = promoters of myeloid differentiation in arrested cells, primary screen, cell-based, GFP/MAC1 double positive, flow cytometry, validation set (AID 588685;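 active = differentiation response of at least 50%, scaled between solvent and reference control, from cells with both markers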;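 note: compound exposure lasts four days before antibody staining and flow analysis; 0% = DMSO wells and 100% = 5 µM fulvestrant positive control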); conditions: ER-HoxA9 marrow cells, stronger effect = higher value, normalized: vehicle 0, fulvestrant 100

Sequence of Beta-2 adrenergic receptor (Homo sapiens) (P07550 whole entry, looked up): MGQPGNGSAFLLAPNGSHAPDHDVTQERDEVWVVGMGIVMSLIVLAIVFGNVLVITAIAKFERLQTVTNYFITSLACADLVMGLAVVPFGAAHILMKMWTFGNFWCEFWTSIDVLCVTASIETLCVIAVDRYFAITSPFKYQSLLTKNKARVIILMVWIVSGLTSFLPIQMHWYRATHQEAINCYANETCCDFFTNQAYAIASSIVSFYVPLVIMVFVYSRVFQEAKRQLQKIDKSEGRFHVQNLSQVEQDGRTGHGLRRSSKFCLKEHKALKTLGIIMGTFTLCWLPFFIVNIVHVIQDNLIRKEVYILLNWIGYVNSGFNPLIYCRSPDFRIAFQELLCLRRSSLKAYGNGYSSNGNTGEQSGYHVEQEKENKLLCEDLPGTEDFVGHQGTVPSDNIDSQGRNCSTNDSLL
Sequence of ATP-binding cassette sub-family B member 6 (Homo sapiens) (Q9NP58 whole entry, looked up): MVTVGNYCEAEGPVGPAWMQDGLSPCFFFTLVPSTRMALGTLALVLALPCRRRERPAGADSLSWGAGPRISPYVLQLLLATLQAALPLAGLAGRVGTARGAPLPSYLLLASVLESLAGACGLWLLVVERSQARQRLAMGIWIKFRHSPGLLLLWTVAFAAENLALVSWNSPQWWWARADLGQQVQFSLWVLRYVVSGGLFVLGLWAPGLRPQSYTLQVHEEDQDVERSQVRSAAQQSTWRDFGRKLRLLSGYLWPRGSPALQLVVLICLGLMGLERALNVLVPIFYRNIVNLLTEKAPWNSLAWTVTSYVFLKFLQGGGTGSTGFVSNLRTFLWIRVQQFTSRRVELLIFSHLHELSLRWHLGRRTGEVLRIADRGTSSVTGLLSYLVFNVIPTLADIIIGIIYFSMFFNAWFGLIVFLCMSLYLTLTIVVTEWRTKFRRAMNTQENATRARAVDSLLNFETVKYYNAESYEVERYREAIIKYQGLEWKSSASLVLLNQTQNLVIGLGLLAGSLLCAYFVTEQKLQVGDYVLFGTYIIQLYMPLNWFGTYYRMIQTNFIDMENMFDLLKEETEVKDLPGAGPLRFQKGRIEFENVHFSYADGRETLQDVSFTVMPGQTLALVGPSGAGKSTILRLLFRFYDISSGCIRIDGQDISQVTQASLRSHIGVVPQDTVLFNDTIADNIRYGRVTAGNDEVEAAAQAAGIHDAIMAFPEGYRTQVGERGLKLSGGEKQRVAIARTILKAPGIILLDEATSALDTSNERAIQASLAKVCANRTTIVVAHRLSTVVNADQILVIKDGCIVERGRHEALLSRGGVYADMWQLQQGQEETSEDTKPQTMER
Sequence of Integrin beta-1 (Homo sapiens) + Integrin alpha-4 (Homo sapiens) (P05556 whole entry, looked up): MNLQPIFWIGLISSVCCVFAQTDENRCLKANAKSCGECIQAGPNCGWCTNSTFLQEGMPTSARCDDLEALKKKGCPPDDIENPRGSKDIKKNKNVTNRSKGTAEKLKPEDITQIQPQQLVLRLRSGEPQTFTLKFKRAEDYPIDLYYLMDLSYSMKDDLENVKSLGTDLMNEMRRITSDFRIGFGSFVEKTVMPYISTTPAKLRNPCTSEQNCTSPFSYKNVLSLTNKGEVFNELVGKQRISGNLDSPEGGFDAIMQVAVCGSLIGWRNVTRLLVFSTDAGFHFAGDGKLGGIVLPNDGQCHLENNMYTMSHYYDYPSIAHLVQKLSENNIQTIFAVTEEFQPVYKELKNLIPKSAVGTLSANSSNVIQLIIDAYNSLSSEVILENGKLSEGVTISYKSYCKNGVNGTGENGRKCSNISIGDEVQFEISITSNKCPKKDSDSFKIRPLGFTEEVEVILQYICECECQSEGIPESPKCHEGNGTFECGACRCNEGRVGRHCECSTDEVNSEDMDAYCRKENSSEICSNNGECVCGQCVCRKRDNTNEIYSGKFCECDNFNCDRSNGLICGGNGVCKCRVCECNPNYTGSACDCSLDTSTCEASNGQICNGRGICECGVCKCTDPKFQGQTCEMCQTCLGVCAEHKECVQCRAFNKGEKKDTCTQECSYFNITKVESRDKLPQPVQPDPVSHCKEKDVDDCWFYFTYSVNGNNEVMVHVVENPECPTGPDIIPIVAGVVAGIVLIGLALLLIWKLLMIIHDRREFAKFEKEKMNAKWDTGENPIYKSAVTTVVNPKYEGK
Sequence of Integrin beta-1 (Homo sapiens) + Integrin alpha-4 (Homo sapiens) (P13612 whole entry, looked up): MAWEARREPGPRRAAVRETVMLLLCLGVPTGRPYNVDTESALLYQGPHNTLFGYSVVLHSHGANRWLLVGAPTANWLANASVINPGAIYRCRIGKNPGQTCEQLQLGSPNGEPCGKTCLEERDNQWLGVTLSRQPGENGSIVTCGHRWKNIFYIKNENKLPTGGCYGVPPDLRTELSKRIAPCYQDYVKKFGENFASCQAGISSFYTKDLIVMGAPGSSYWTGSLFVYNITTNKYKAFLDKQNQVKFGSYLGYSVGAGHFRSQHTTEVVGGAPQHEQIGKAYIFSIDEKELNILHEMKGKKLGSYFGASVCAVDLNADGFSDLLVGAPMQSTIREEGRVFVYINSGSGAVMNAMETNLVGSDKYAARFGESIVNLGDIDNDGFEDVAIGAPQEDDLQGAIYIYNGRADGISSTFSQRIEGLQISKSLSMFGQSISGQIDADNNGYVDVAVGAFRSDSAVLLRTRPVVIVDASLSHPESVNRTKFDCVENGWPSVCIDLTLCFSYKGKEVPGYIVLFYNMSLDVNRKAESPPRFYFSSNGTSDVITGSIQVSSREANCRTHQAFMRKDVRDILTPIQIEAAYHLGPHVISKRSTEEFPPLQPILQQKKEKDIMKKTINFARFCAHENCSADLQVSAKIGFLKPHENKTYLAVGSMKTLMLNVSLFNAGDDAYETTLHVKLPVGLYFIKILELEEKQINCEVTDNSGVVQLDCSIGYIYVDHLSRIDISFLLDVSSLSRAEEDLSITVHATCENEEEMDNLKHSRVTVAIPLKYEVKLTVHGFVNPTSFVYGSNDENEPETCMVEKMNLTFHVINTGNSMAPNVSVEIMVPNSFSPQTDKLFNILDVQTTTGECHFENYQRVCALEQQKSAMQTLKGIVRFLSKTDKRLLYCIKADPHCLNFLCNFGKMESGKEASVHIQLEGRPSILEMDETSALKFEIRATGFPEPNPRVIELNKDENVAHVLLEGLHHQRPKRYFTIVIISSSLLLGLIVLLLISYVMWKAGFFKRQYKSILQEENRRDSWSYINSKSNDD
Sequence of Beta-adrenergic receptor kinase 1 (Homo sapiens) (P25098 whole entry, looked up): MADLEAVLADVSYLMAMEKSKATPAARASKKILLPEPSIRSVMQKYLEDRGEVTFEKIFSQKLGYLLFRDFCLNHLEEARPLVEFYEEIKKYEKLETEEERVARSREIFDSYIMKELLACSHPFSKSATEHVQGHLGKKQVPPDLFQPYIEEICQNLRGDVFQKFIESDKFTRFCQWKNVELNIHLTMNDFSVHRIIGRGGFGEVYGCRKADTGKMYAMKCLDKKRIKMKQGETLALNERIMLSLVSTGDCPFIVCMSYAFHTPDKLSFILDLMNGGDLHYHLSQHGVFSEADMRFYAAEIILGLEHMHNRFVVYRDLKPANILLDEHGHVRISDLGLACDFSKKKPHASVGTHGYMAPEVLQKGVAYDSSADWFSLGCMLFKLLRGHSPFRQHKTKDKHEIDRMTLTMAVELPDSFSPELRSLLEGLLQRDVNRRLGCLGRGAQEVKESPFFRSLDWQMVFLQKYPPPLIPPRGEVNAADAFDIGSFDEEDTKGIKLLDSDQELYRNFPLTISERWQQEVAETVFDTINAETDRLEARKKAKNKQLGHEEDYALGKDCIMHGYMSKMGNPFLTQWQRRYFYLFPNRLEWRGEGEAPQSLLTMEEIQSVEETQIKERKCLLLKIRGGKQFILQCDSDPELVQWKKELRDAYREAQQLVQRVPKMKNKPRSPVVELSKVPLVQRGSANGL
Sequence of AP-2 complex subunit beta (Homo sapiens) (P63010 whole entry, looked up, the tested form may be a part, one chain of several): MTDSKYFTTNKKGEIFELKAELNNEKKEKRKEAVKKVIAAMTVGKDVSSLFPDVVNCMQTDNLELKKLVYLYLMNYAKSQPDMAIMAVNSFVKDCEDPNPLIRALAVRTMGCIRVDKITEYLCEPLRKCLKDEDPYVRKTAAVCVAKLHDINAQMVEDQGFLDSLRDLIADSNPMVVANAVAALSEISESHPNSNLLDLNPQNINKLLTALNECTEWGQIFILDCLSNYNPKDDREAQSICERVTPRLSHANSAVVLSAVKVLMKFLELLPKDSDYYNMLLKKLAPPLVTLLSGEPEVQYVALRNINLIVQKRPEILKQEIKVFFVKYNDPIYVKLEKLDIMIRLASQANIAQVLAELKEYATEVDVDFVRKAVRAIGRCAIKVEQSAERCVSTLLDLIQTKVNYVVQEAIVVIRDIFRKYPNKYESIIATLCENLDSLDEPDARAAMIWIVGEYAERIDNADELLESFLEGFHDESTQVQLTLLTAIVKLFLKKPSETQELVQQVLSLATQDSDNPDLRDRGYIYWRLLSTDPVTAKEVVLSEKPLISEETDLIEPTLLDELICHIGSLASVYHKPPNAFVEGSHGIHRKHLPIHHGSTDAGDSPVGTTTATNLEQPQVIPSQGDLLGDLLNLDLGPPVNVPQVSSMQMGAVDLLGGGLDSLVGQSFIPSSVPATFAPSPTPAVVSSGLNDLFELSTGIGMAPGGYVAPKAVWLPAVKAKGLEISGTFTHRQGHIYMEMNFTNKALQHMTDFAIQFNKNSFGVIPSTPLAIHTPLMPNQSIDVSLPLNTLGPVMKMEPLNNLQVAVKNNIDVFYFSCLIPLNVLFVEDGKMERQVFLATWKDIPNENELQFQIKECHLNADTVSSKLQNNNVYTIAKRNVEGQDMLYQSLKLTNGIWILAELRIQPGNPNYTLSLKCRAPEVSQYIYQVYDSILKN

Structure (SMILES)	percent of DMSO control GFP [1]	GFP response vs DMSO [2]	percent response of DMSO control [3]	GFP response vs DMSO [4]	GFP response, % of DMSO [5]	double positive events [6] [%]	vesicle binding response [6]	inhibition [7]	superoxide response (% of plate) [8]	aptamer binding inhibition [9]	response [10]	inhibition [11]	response [12]	binding (% of control) [13]	efflux inhibition (fraction of control) [14]	inhibition [15]	differentiation response [16]
CC(C)(C)C(=O)NCCCNc1ccc([N+](=O)[O-])cc1	103% (inactive)	123% (inactive)	93.9% (inactive)	95.2% (inactive)	104% (inactive)	67.3	295% (inactive)	5.49% (inactive)	86% (inactive)	-1% (inactive)	-6.07% (inactive)	22% (inactive)	1.78% (inactive)	110% (inactive)	-0.06 (inactive)	15% (inactive)	12.3% (inactive)
COc1ccc(C(=O)COc2ccc(F)cc2)c(O)c1	106% (inactive)	98.3% (inactive)	106% (inactive)	96% (inactive)	97.6% (inactive)	60.6	253% (inactive)	-7.72% (inactive)	86.7% (inactive)	1% (inactive)	-9.67% (inactive)	1.75% (inactive)	2.77% (inactive)	94.5% (inactive)	-0.04 (inactive)	1% (inactive)	1.22% (inactive)
CC(OC(=O)c1cc(=O)[nH]c2ccccc12)C(=O)c1ccccc1 (stereo not drawn)	99.6% (inactive)	101% (inactive)	106% (inactive)	107% (inactive)	105% (inactive)	58.9	174% (inactive)	-15.8% (inactive)	96.4% (inactive)	-2% (inactive)	1.78% (inactive)	-9.56% (inactive)	0.61% (inactive)	106% (inactive)	-0.61 (inactive)	41% (inactive)	-4.57% (inactive)
COc1ccc2nc(S(=O)Cc3ncc(C)c(OC)c3C)[nH]c2c1 (stereo not drawn)	107% (inactive)	105% (inactive)	99.7% (inactive)	95.9% (inactive)	97.1% (inactive)	60.4	131% (inactive)	-13.2% (inactive)	84.9% (inactive)	2% (inactive)	24.8% (inactive)	-8.15% (inactive)	0.81% (inactive)	104% (inactive)	-0.16 (inactive)	-7% (inactive)	52.5% (active)
COc1cc2oc(-c3ccc(O)cc3)cc(=O)c2c(OC)c1O	100% (inactive)	101% (inactive)	104% (inactive)	88.2% (inactive)	98% (inactive)	56.3	118% (inactive)	-11.8% (inactive)	107% (inactive)	3% (inactive)	-2.51% (inactive)	-0.6% (inactive)	-4.25% (inactive)	100% (inactive)	-0.16 (inactive)	0% (inactive)	8.59% (inactive)
CC(C)[C@H]1CN(C)CCN1Cc1cn(C)nc1-c1cccc(Cl)c1	105% (inactive)	104% (inactive)	98.9% (inactive)	90.1% (inactive)	102% (inactive)	58.1	48.9% (inactive)	3.7% (inactive)	104% (inactive)	-1% (inactive)	-4.02% (inactive)	19.9% (inactive)	-0.96% (inactive)	99.3% (inactive)	0.3 (inactive)	1% (inactive)	3.18% (inactive)
CC(=O)[C@H]1[C@H](C#N)C[C@H]2[C@@H]3CC=C4C[C@@H](O)CC[C@]4(C)[C@H]3CC[C@@]21C	92% (inactive)	125% (inactive)	104% (inactive)	85.8% (inactive)	88% (inactive)	62.5	112% (inactive)	19.1% (inactive)	104% (inactive)	11% (inactive)	2.41% (inactive)	-10% (inactive)	0% (inactive)	103% (inactive)	-0.28 (inactive)	6% (inactive)	-3.28% (inactive)
O=C(/C=C/c1ccc2c(c1)OCCCO2)c1ccc2ccccc2c1O	97.3% (inactive)	102% (inactive)	99.6% (inactive)	112% (inactive)	109% (inactive)	59.6	215% (inactive)	-76.9% (inactive)	102% (inactive)	8% (inactive)	-12.2% (inactive)	-2.45% (inactive)	2.01% (inactive)	98.5% (inactive)	0.04 (inactive)	6% (inactive)	-7.94% (inactive)
CC(=O)Nc1c(I)c(NC(C)=O)c(I)c(C(=O)O)c1I	89.3% (inactive)	123% (inactive)	104% (inactive)	78.1% (inactive)	94% (inactive)	58.9	171% (inactive)	10.3% (inactive)	103% (inactive)	-1% (inactive)	-8.3% (inactive)	2.48% (inactive)	1.06% (inactive)	95% (inactive)	0.12 (inactive)	9% (inactive)	2.46% (inactive)
